About 1,500 (0.52%) of roughly 290,000 compounds were called active. Only a selection was taken, and actives are over-represented in it overall. Values without a mark were called inactive. Cut-off read from the data, not from the text of the source: active = inhibition above about 50%; inactive = the rest.
Molecular target: Dual specificity protein phosphatase 3 (Homo sapiens) (UniProt P51452)
Test: VHR1 phosphatase inhibitors, primary screen, biochemical, absorbance, uHTS (AID 1654)
Details: recombinant VHR phosphatase, pNPP absorbance, at 13.3 µM, hits give high values

Dual specificity protein phosphatase 3 (Homo sapiens), sequence (P51452 whole entry, looked up): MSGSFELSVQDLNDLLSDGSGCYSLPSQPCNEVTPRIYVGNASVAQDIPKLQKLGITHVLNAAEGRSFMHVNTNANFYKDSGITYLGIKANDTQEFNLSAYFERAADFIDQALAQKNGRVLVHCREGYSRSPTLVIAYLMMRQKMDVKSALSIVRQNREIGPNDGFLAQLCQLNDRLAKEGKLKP

| Compound | inhibition |
| --- | --- |
| O=C(N1CCCCC1)N1CCN(C(=O)N2CCCCC2)CC1 | 17.7% |
| Cc1ccc(C(NC(=O)N2CCCC2)C(Cl)(Cl)Cl)cc1F (configuration not stated) | 51.3% (active) |
| COc1cc(C(=O)NCc2ccc(-n3cccc3)cc2)cc(OC)c1OC | 33.3% |
| Cc1cc(-c2nnc(SCC(=O)Nc3ccc(F)cc3)n2N)n[nH]1 | 8% |
| C#CC(CCN1CCCCC1)(OC)c1ccccc1 (configuration not stated) | 5.2% |
| CCOC(=O)CCc1c(C)c2ccc(OCc3nn[nH]n3)c(C)c2oc1=O | -7.7% |
| O=S(=O)(NC1CCCCC1N1CCC(O)CC1)c1ccc(Cl)cc1 (configuration not stated) | 17.2% |
| O=C(O)C(NS(=O)(=O)c1cccc2nsnc12)c1ccccc1 (configuration not stated) | 13.3% |
| CCn1cc(S(=O)(=O)c2cccc(C)c2)c(=O)c2cc(F)c(N3CCN(C)CC3)cc21 | 5.7% |
| CC(=O)N1c2ccc(S(=O)(=O)N3CCC(C(=O)NCc4ccc(F)cc4)CC3)cc2CC1C (configuration not stated) | 34.4% |
| CC(=O)c1cccc(NC(=O)C2CCCN(S(=O)(=O)c3cccc4nonc34)C2)c1 (configuration not stated) | 50.4% (active) |
| COc1ccc(N2CCC(N3CCN(C)C(CCO)C3)CC2)cc1 (configuration not stated) | 6.5% |
| COc1ccc(OC)c(C(O)c2nc3ccccc3n2C)c1 (configuration not stated) | 57% (active) |
| CCN(CC)CCNC(=O)Cn1cnc2sc(C)c(S(=O)(=O)N3CCOCC3)c2c1=O | 57.3% (active) |
| O=C(Nc1ccc(S(=O)(=O)Nc2ccccn2)cc1)c1ccccc1 | 5.4% |
| CCOc1ccc2[nH]c(C(=O)N/N=C/c3cccc(OC)c3OC)cc2c1 | 26.8% |
| CCOc1cc(C)ccc1OCc1nnc(SCC(=O)Nc2cccc(C(=O)O)c2)n1-c1ccccc1 | -8.4% |
| COc1cc(NC(=S)N2CCCC(C)C2)cc(OC)c1OC (configuration not stated) | 56.3% (active) |
| CCOc1c(Br)cc(/C=C2\C(=O)N(CCC#N)N=C2C)cc1OC | 0.9% |
| Cc1nc(Nc2ccc3c(c2)OCCO3)c2nnn(Cc3ccccc3Cl)c2n1 | 18.2% |
| COc1ccccc1S(=O)(=O)c1c(C)cc(C)[nH]c1=O | 8.8% |

| Compound | inhibition |
| --- | --- |
| CCN(CC)c1ccc(NC(=O)CCc2nnc3ccc(N4CCCCC4)nn23)c(C)c1 | 56.7% (active) |
| CC1(C)CC(=O)C=C(Nc2ccccc2)C1 | -8.5% |
| NNC(=O)c1nnn(-c2nonc2N)c1CN1CCCC1 | 52.8% (active) |
| COc1cc2c(cc1OC)CN(C(=O)c1cc(S(=O)(=O)N3CCCCC3)ccc1Cl)CC2 | 8.6% |
| COc1ccc2[nH]c(C(=O)N/N=C/c3cc(OC)c(OC)c(OC)c3)cc2c1 | 14.1% |
| CC1CCCCC1NC(=O)c1cn(C)c2ccc(S(=O)(=O)N3CCOCC3)cc2c1=O (configuration not stated) | 5.7% |
| O=C(COC(=O)C1CC2C=CC1C2)Nc1ccccc1 (configuration not stated) | -9.6% |
| COc1ccc([N+](=O)[O-])cc1N(CC(=O)Nc1ccccc1C(=O)N1CCOCC1)S(C)(=O)=O | 29.6% |
| CCn1c(=S)sc2c(=O)n(CC(=O)Nc3cccc(Br)c3)c(C)nc21 | -3.6% |
| CN(CC(=O)NCc1ccc(Cl)cc1)S(=O)(=O)c1cccs1 | 21.4% |
| O=C(NCc1ccco1)C1CCCN(S(=O)(=O)c2cccc3nonc23)C1 (configuration not stated) | 3.6% |
| O=c1c2c(-c3ccccc3)ccnc2[nH]n1-c1ccccc1 | 55.5% (active) |
| Cn1c(CCc2ccccc2)nnc1SCC(N)=O | 2.3% |
| COc1ccc(NC(=S)N2CCCC(CO)C2)c(OC)c1 (configuration not stated) | -17.2% |
| COc1cccc(CNCc2ccc3c(c2)OCO3)c1 | 3.6% |
| COc1cc(Cl)ccc1OCc1cc(C(=O)N(C)CCc2c(C)n[nH]c2C)no1 | 1.6% |
| CCCCC(=O)NCc1ccc(F)cc1 | -4.1% |
| CCC(=O)Nc1ccc(-c2ccc(N3CCCCC3)nn2)cc1 | -19.8% |
| C[C@H](NC(=O)C1CCN(S(=O)(=O)c2ccccc2)CC1)C(=O)NCc1ccccc1 | 52.3% (active) |
| COc1ccc(NC(=O)Cn2c(-c3ccc(OC)cc3)cn(-c3ccc(C)cc3)c2=O)cc1 | 6.2% |
| Cc1ccccc1Nc1c([N+](=O)[O-])ccc2nonc12 | 17.2% |

| Compound | inhibition |
| --- | --- |
| Cc1ccc(C)c(S(=O)(=O)Nc2cc(C)on2)c1 | 16.3% |
| CC(=O)c1ccc(OC(=O)N2CCOCC2)cc1 | 1.7% |
| CC1CCN(C(=O)c2ccc(S(=O)(=O)Cc3cc(F)ccc3F)c([N+](=O)[O-])c2)CC1 | 4.1% |
| COc1cc(C(=O)N2CCN(C3CCC(C)CC3)CC2)cc(OC)c1OC (configuration not stated) | 16.6% |
| CC(=O)Nc1ccc(NC(=O)CSc2nnnn2-c2ccccc2F)cc1 | 30% |
| O=c1c(-c2cccc(Cl)c2)c[nH]n1-c1ccccc1 | 12.5% |
| CCCn1nnnc1NCc1ccc(CC)cc1 | 10.8% |
| CCn1nnnc1SCC(=O)c1ccc(C)cc1C | 8.9% |
| CCc1ccc(NC(=O)Cn2nnc(C(=O)NCc3ccc(OC)cc3)c2N)cc1 | -1.9% |
| CCc1ccccc1NC(=O)c1ccc2c(c1)CCN2S(C)(=O)=O | -17.9% |
| Cn1c(C(=O)N2CCCC(C(=O)NCc3ccccc3)C2)cc2sccc21 (configuration not stated) | 22.8% |
| COc1ccc(CCc2nc(-c3cccs3)no2)cc1 | -3.6% |
| Cn1c(SCc2ccc(F)cc2)nnc1-c1ccncc1 | 53% (active) |
| CSc1ncccc1C(=O)NC1CCCCCC1 | 21.8% |
| O=C(NCCOc1cccnc1)c1ccc(OC2CCN(Cc3ccccn3)CC2)cc1 | 18.5% |
| CC(=O)c1ccc(NC(=O)CCc2nnc3ccc(NCc4ccco4)nn23)cc1 | -9.1% |
| O=c1[nH]cnc2c1c(-c1ccccc1)cn2-c1ccc(F)cc1 | -6.9% |
| COC(=O)c1cc(C(=O)NC(C)C2CC3CCC2C3)cc([N+](=O)[O-])c1 (configuration not stated) | -11.2% |
| Cc1ccc(-c2ccnc3[nH]n(-c4ccccc4)c(=O)c23)cc1 | 60% (active) |
| Cc1c(CCC(=O)O)c(=O)oc2c(C)c(OCc3ccccc3Cl)ccc12 | 57.3% (active) |

Reference: PubChem BioAssay AID1654 (Sanford-Burnham Center for Chemical Genomics, 2009)
